{"source": "PubChem BioAssay (EPA / NIEHS)", "note": "Inconclusive results are not listed. Calls of active or inactive are those of the source. The calls were made as follows: active = hit-call score of the fitted dose curve at least 0.9, where 1 is the maximum; inconclusive = response in the unintended direction; inactive = score below 0.9."}
{"target": "Caspase-1 (Homo sapiens) (UniProt P29466)", "sequence (P29466 whole entry, looked up)": "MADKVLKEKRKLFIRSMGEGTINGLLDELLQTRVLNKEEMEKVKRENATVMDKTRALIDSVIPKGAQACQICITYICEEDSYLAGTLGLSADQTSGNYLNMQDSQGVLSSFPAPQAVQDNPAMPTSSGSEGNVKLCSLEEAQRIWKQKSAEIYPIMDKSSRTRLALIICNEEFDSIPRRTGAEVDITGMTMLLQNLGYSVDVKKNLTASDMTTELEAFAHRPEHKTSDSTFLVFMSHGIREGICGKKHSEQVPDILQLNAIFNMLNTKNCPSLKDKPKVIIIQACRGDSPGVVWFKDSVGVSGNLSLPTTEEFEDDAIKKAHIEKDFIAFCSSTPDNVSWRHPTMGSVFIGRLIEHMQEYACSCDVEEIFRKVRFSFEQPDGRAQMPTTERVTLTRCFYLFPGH", "experiment": "NVS_ENZ_hCASP1: NovaScreen (NVS) Enzymatic Assay for human Caspase 1 (CASP1) (AID 2283132)", "description": "NVS_ENZ_hCASP1 is a biochemical, single-readout assay that uses extracted gene-proteins from E. coli in a cell-free assay. Measurements were taken 1 hour after chemical dosing in a 96-well plate.NVS_ENZ_hCASP1 is one of one assay component(s) measured or calculated from the NVS_ENZ_hCASP1 assay. It is designed to make measurements of enzyme activity, a form of enzyme reporter, as detected with fluorescence intensity signals by Fluorescence technology.Data from the assay component NVS_ENZ_hCASP1 was analyzed into 1 assay endpoint. This assay endpoint, NVS_ENZ_hCASP1, was analyzed in the positive analysis fitting direction relative to DMSO as the negative control and baseline of activity. Using a type of enzyme reporter, loss-of-signal activity can be used to understand changes in the enzymatic activity as they relate to the gene CASP1. Furthermore, this assay endpoint can be referred to as a primary readout, because this assay has produced multiple assay endpoints where this one serves a enzymatic activity function. To generalize the intended target to other relatable targets, this assay endpoint is annotated to the protease intended target family, where the subfamily is cysteine protease.\nBinding assays used specific radioligands (tritiated, iodinated) with non-radioactive competitive displacement ligands in agonist or antagonist protocols (as indicated) and various reference compounds and inhibitors to titrate specific binding to receptors and transporters. Most enzyme assays (CYPs, kinases, phosphatases, proteases, HDACs) used recombinant protein and specific substrates (fluorescence mostly, some colorimetric and radioactive) and inhibitors, followed by a biochemical separation of substrate and product. All assays for the biochemical HTS were initially run in duplicate at a single concentration (10 uM for CYP450 assays and 25 uM for all others). Assay-chemical combinations meeting a pre-defined threshold (e.g., 30% inhibition and other criteria defined below) were then run in singleton concentration-response format with maximum concentration of 20 uM for CYPs and 50 uM for all others. Each assay was run with positive and negative controls, and concurrent controls on every plate. The follow-up (secondary) screen tested active chemical-pairs in concentration series, as well as a few additional assays not tested in the primary screen, some selected negative inactives, and several cases re-run in the concentration series for confirmatory purposes."}
{"compound": "COc1cc(-c2nc(NC(=O)c3cc4cc(C)cc(C)c4n3CC(=O)O)sc2CCC2CCCCC2)c(OC)cc1Cl", "AC50": "29.1 µM (active)"}
{"compound": "S=C(S)NCCNC(=S)S.[Mn+2].[S-]C([S-])=NCCN=C([S-])[S-].[Zn+2]", "outcome": "inactive"}
{"compound": "CN(C)c1ccc(C(=C2C=CC(=[N+](C)C)C=C2)c2ccc(N(C)C)cc2)cc1", "outcome": "inactive"}
{"compound": "Nc1ccc2c(c1)C(=O)c1ccccc1C2=O", "outcome": "inactive"}
{"compound": "O=C(OC[C@H]1O[C@@H](OC(=O)c2cc(O)c(O)c(OC(=O)c3cc(O)c(O)c(O)c3)c2)[C@H](OC(=O)c2cc(O)c(O)c(OC(=O)c3cc(O)c(O)c(O)c3)c2)[C@@H](OC(=O)c2cc(O)c(O)c(OC(=O)c3cc(O)c(O)c(O)c3)c2)[C@@H]1OC(=O)c1cc(O)c(O)c(OC(=O)c2cc(O)c(O)c(O)c2)c1)c1cc(O)c(O)c(OC(=O)c2cc(O)c(O)c(O)c2)c1", "AC50": "1.14 µM (active)"}
{"compound": "CCOc1cccc(-n2cc(C(=O)N3CCN(c4cc(C(=O)O)c5ccccc5c4)CC3)nc2-c2ccc(C)cc2)c1", "outcome": "inactive"}
{"compound": "COc1cc(S(=O)(=O)O)c(C)cc1N=Nc1c(O)ccc2cc(S(=O)(=O)O)ccc12", "AC50": "25 µM (active)"}
{"compound": "S=C([S-])NCCNC(=S)[S-].[Mn+2]", "outcome": "inactive"}
{"compound": "CCCCCCC(C)OC(=O)COc1nc(F)c(Cl)c(N)c1Cl", "note": "(stereo not given)", "outcome": "inactive"}
{"compound": "OC[C@H]1O[C@@](CO)(O[C@H]2O[C@H](CO)[C@@H](O)[C@H](O)[C@H]2O)[C@@H](O)[C@@H]1O", "outcome": "inactive"}
{"compound": "CCC(O)=C1C(=O)CC(C(=O)O)CC1=O", "note": "(stereo not given)", "outcome": "inactive"}
{"compound": "Oc1cc2ccccc2c2ccccc12", "AC50": "12.1 µM (active)"}
{"compound": "O=S(=O)(O)c1ccc(N=Nc2c(O)ccc3cc(S(=O)(=O)O)ccc23)cc1", "AC50": "25 µM (active)"}
{"compound": "O=C1c2c(O)cccc2Cc2cccc(O)c21", "AC50": "5.01 µM (active)"}
{"compound": "CCc1cc(SCc2sc(-c3ccc(C(F)(F)F)cc3)nc2CN2CCN(c3ccc(OC)cc3)CC2)ccc1OCC(=O)O", "AC50": "46.1 µM (active)"}
